PubChem BioAssay (Tox21)
Results filed as inconclusive are left out. Activity calls are given as the source filed them. Unless noted, the call rests on the fitted dose curve; in most records, active means well fitted curve in the direction sought with a large enough effect in the repeat runs; inconclusive means weak or mixed curves; inactive means no such curve, though single readings can be large; an effect the other way counts as inactive or inconclusive.

Columns and labels:
[1] = qHTS assay to identify small molecule agonists of the vitamin D receptor (VDR) signaling pathway - cell viability counter screen (AID 743224); details: VDR-bla HEK293T viability, CellTiter-Glo luminescence, 16 h; series mostly up to 62.6 µM; further: nearly all actives have a fitted effect of over 50% in size
How it was run: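 Here cell health was gauged by luminescent ATP detection (CellTiter-Glo, 30 min RT) in VDR-bla cells that had been incubated with test compounds for 16 h at 37C and 5% CO2.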

[2] = qHTS assay to identify small molecule antagonists of the vitamin D receptor (VDR) signaling pathway - cell viability counter screen (AID 743225); details: VDR-bla HEK293T viability, CellTiter-Glo luminescence, 16 h; series mostly up to 61 µM; further: nearly all actives have a fitted effect of over 50% in size
How it was run: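 VDR-bla HEK 293T cells, 4 h pre-incubation at 37C, then compound plus 1-alpha,25-dihydroxyvitamin D3 (3 nM final) for 16 h. After the beta-lactamase FRET read, CellTiter-Glo was added to the same wells; luminescence after 30 min at room temperature.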

[3] = qHTS assay to identify small molecule agonists of the NFkB signaling pathway - cell viability counter screen (AID 1159515; calls by dose curve; further: nearly all actives have a fitted effect of over 55% in size); details: NFkB-bla ME-180 viability, CellTiter-Glo luminescence, 5 h; series mostly up to 61 µM
How it was run: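 5 hr compound treatment of NFkB-bla ME-180 cells (2,000/well, seeded overnight beforehand), followed by reporter substrate for 1.5 hr. CellTiter-Glo added afterward; luminescence after 30 min RT.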

[4] = qHTS assay to identify small molecule agonists of the endoplasmic reticulum stress response signaling pathway (AID 1159516; active means well fitted activation curve with a large enough effect in the signal ratio in the repeat runs, not every such curve was filed as active; the % refers to the signal ratio); details: ESRE-bla HeLa, ER stress beta-lactamase reporter, 5 h; series mostly up to 61 µM
How it was run: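 Reporter HeLa cells (ESRE-beta-lactamase) underwent 5 hr compound incubation at 37 C and 5% CO2 in quantitative HTS format. Detection followed 2 hr of FRET substrate loading at room temperature.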

[5] = qHTS assay to identify small molecule agonists of the endoplasmic reticulum stress response signaling pathway - cell viability counter screen (AID 1159517; calls by dose curve;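 further: HeLa cells carrying an ER stress response element beta-lactamase reporter; nearly all actives have a fitted effect of over 50% in size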); details: ESRE-bla HeLa viability, CellTiter-Glo luminescence, 5 h; series mostly up to 61 µM
How it was run: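 Luminescence readout: CellTiter-Glo, 30 min RT, same wells as the ESRE-bla reporter read. HeLa ESRE-bla, 1,500 cells/well, o/n 37 C; cpd 5 hr 37 C/5% CO2.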

[6] = qHTS assay to identify small molecule antagonists of the retinoid-related orphan receptor gamma (ROR-gamma) signaling pathway - cell viability counter screen (AID 1159520); details: Tet-on RORgamma CHO cells viability, ATP luminescence, 16 h; series mostly up to 92.4 µM; further: nearly all actives have a fitted effect of over 50% in size
How it was run: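 Tet-on ROR gamma CHO cells (1,000/well) were plated 4 hr, given compounds in DMSO for 2 hr at 37 C, then induced with 1 uM final doxycycline for 16 hr. Viability was read as ATP by CellTiter-Glo luminescence after 30 min.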

[7] = molecular target: Nuclear receptor ROR-gamma (Homo sapiens) (UniProt P51449); assay: qHTS assay to identify small molecule antagonists of the retinoid-related orphan receptor gamma (ROR-gamma) signaling pathway (AID 1159521); details: Tet-on RORgamma CHO cells, RORE-luciferase, 16 h; series mostly up to 42.5 µM
How it was run: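 Tet-on RORγ CHO cells carrying a ROR response element–luciferase reporter were pretreated with compounds for 2 h, then induced with 1 uM (final) doxycycline hyclate for 16 h at 37 C. Antagonism was read as decreased ONE-Glo luminescence.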

[8] = qHTS assay to identify small molecule agonists of the AP-1 signaling pathway - cell viability counter screen (AID 1159525; calls by dose curve; further: nearly all actives have a fitted effect of over 55% in size); details: ME-180 AP-1-bla cells viability, ATP luminescence, 5 h; series mostly up to 76.8 µM
How it was run: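 ME-180 AP-1-bla, 2500 cells/well, Opti-MEM + 0.5% dialyzed FBS; overnight 37 °C; cpd 15-pt titration, 5 h 37 °C; CellTiter-Glo 30 min RT; luminescence read; normalised to TOAB and DMSO controls.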

[9] = qHTS assay to identify small molecule agonists of the AP-1 signaling pathway (AID 1159526; calls by dose curve); details: ME-180 (cervical carcinoma) AP-1-bla reporter, beta-lactamase FRET ratio, 5 h; series mostly up to 35.3 µM
[10] = molecular target: Retinoic acid receptor RXR-alpha (Homo sapiens) (UniProt P19793); assay: qHTS assay to identify small molecule agonists of the RXR signaling pathway (AID 1159527; calls by dose curve; further: nearly all actives have a fitted effect of over 35% in size); details: HEK293T RXRa-UAS-bla, beta-lactamase ratio, 16 h; series mostly up to 35.3 µM
Sequence of Retinoic acid receptor RXR-alpha (Homo sapiens) (P19793 whole entry, looked up): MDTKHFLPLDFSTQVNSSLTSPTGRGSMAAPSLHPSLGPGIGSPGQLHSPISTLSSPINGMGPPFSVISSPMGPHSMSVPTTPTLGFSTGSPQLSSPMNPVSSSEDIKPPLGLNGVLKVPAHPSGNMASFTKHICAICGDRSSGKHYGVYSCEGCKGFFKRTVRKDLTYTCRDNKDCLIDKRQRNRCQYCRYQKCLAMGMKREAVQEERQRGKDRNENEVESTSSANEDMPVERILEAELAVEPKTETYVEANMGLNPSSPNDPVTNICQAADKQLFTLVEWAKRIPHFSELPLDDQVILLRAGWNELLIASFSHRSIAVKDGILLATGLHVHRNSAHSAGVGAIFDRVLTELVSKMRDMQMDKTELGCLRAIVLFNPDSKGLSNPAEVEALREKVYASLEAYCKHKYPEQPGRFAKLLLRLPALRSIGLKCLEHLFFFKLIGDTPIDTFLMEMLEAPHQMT
How it was run: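 GeneBLAzer RXR-alpha-UAS-bla HEK 293T cells in medium with 2% charcoal-stripped FBS, pre-incubated 5 hr at 37 C, then exposed to compounds 16 hr. Beta-lactamase reporter read by FRET substrate, 2 hr room temperature, 460/530 nm emission.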

[11] = qHTS assay to identify small molecule agonists of the RXR signaling pathway - cell viability counter screen (AID 1159529); details: RXR-alpha-bla HEK293T viability, CellTiter-Glo, 16 h; series mostly up to 35.3 µM; further: nearly all actives have a fitted effect of over 50% in size
How it was run: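 RXR-alpha-UAS-bla HEK 293T cells in medium with 2% charcoal-stripped FBS were preincubated 5 hr, then exposed to compounds for 16 hr at 37 C. Viability was read as CellTiter-Glo luminescence after 30 min at room temperature.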

[12] = qHTS assay to identify small molecule antagonists of the retinoid acid receptor (RAR) signaling pathway - cell viability counter screen (AID 1159551); details: C3RL4 cells viability, ATP luminescence (CellTiter-Glo), 6 h; series mostly up to 92.4 µM; further: nearly all actives have a fitted effect of over 35% in size
How it was run: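 Seed C3RL4 cells; next day add compound, then retinol to 1 uM final; incubate 6 h at 37 C; add CellTiter-Glo; read luminescence after 30 min at RT.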

[13] = qHTS assay to identify small molecule antagonists of the retinoic acid receptor (RAR) signaling pathway (AID 1159552; further: nearly all actives have a fitted effect of over 50% in size); details: C3RL4 RARE luciferase reporter, retinol-stimulated, 6 h; series mostly up to 92.4 µM
How it was run: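 RARE-luc C3RL4 cells; cpds + 1 uM (final) retinol, 6 hr, 37 C/5% CO2; luciferase reagent, 30 min RT, luminescence readout. Inhibitors of retinol-driven signal scored.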

[14] = qHTS assay to identify small molecule agonists of the retinoic acid receptor (RAR) signaling pathway (AID 1159553); details: C3RL4 RARE luciferase reporter, agonist, 6 h; series mostly up to 73.3 µM
How it was run: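 Activation of retinol signaling was monitored via a RARE luciferase reporter in C3RL4 cells. After 6 hr compound treatment at 37 C, detection reagent was added for 30 min at room temperature before luminescence reading.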

[15] = qHTS assay to identify small molecule antagonists of the estrogen related receptor (ERR) signaling pathway - cell viability counter screen (AID 1224818); details: ERR reporter cell line viability counter screen; series mostly up to 46.1 µM;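 further: viability measured after 17.5 h of compound exposure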
How it was run: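 In the same ERR cell assay, compound-treated wells (17.5 h, 37 C) were multiplexed with a fluorogenic viability reagent, CellTiter-Fluor, read after 30 min to flag cytotoxic substances.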

[16] = qHTS assay to identify small molecule antagonists of the estrogen related receptor signaling pathway with the pleiotropic PPARgamma coactivator (PGC) cell viability counter screen (AID 1224822); details: ERR/PGC reporter cell line viability counter screen; series mostly up to 46.1 µM
How it was run: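 Compounds in DMSO, with positive and negative controls, were applied to PGC/ERR cells (2,000/well) and left 17.5 h at 37 C before CellTiter-Fluor detection.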

Measured: Potency

Cn1c(N)c(N=O)c(=O)n(C)c1=O
not listed: [15] | [16]
inactive: all other assays above

CCC(C)C1CCCCC1=O (stereo not given)
not listed: [10] | [15] | [16]
inactive: all other assays above

CC(=O)c1ccccc1O
not listed: [15] | [16]
inactive: all other assays above

FC1(F)C(F)(F)C(F)(F)C2(F)C(F)(F)C(F)(F)C(F)(F)C(F)(F)C2(F)C1(F)F (stereo not given)
not listed: [14] | [15] | [16]
inactive: all other assays above

Oc1ccc(C2CNCCc3c2cc(O)c(O)c3Cl)cc1 (stereo not given)
not listed: [10]
inactive: all other assays above

O=C(O)CCCc1ccccc1
not listed: [13] | [15] | [16]
inactive: all other assays above

O=[N+]([O-])c1ccc(F)cc1F
not listed: [15] | [16]
inactive: all other assays above

CCCCC(CC)COC(=O)c1ccccc1O (stereo not given)
not listed: [13] | [15] | [16]
inactive: all other assays above

C=C1CC[C@H]2C[C@@H]1C2(C)C
not listed: [4] | [15] | [16]
inactive: all other assays above

C1CN(CCOCCN2CCOCC2)CCO1
not listed: [15] | [16]
inactive: all other assays above

NCCc1cnc[nH]1
not listed: [14]
inactive: all other assays above

CC1=CC(C)C(C=O)CC1 (stereo not given)
not listed: [15] | [16]
inactive: all other assays above
